Screens (PubChem BioAssay)
HTT promoter inh = HTT promoter inhibition. HEK293 HTT promoter firefly luciferase reporter, 24 h. Potency, µM (highest dose often 57.5 µM), inactives show at the top dose activity change, negative = inhibition, hits mostly inhibitors. hit rate 0.93% among 48,000; note: potency is the fitted concentration of half-maximal effect; nearly all actives have a fitted effect of over 50% in size
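Firefly luciferase signal from promoter-reporter HEK293 cells was scaled between vehicle (0%) and zero RLU (-100%). Compounds were tested at final concentrations of up to 57.5 uM over 24 h at 37 degrees C. PTC124 at 50 uM final served as control inhibitor.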
HTT-AS act = activates huntingtin-antisense promoter activity; HEK293 HTT-AS promoter firefly luciferase reporter, 24 h; response scale: percent change from vehicle, -100% = no light; AID 1508624; hit rate 0.24% among 48,000; Potency, µM (series often up to 57.5 µM), for inactives: at the highest dose activity change, positive = activation, hits mostly activators; note: potency is the fitted concentration of half-maximal effect; nearly all actives have a fitted effect of over 55% in size
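HEK293 cells carrying firefly luciferase reporters were seeded at 2,500 per well in Opti-MEM and cultured for 24 h. They were then treated with compounds at up to 57.5 uM final for 24 h at 37 degrees C before Dual-Glo luminescence readout.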
GPR32 ag = GPR32 (DRV1) agonism, beta-arrestin recruitment; activation, % at 76.9 µM; hit rate 2.5% among 48,000; CHO-K1 GPR32 beta-arrestin PathHunter luminescence, 90 min; zero percent set by DMSO-only wells;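 active = activation of at least 60% and not above a set upper limit, about 1 call in 100 departs from these limits; inconclusive = activation of 40% to 60%, or above that upper limit; inactive = activation under 40%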; note: 0% is about no effect
Target sequence (O75388 whole entry, looked up): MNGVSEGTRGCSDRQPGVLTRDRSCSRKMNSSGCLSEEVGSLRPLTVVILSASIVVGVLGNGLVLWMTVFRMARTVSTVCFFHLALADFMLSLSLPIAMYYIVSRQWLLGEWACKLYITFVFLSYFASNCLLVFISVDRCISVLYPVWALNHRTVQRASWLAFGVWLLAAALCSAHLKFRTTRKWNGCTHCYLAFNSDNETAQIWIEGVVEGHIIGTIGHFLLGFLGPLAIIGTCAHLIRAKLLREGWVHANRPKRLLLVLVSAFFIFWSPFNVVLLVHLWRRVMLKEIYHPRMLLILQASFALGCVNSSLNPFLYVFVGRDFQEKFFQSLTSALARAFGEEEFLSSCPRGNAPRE
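Cells are plated overnight, treated with compounds in DMSO for 90 minutes at 37 °C, and developed with PathHunter detection reagent for 1 hour before luminescence is read; signal reflects beta-arrestin binding to GPR32 in engineered CHO-K1 cells.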
NTMT1 inhibitor = NTMT1 methyltransferase inhibition; Q9BV86; NTMT1 MTase-Glo SAH luminescence, purified enzyme; Potency, µM (highest dose often 114 µM), for the others: at the highest dose activity change, negative = inhibition, hits mostly inhibitors; hit rate 2.5% among 59,000; AID 1645870;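 note: potency is the fitted concentration of half-maximal effect; plate controls were DMSO vehicle for no effect and no enzyme for full effect; nearly all actives have a fitted effect of over 65% in size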
Target sequence (Q9BV86 whole entry, looked up): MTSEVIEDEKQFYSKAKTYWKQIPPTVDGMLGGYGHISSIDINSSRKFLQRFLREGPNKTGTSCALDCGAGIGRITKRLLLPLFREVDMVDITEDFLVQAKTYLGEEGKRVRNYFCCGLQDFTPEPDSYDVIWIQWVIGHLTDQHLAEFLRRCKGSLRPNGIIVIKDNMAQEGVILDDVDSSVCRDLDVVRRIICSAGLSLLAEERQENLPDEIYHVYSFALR
Numbers without * were called inactive; u = inconclusive; x = no result given; ! = not active in a repeat; [ ] = remark or other dose. A selection: hits, their analogues and other compounds. The true share with any hit is near 4.6%. Unless noted, calls come from the whole dose curve; as a rule, active = well fitted curve in the direction sought with a large enough effect; inconclusive = small, poorly fitted or top-dose-only effect, or another doubt; inactive = no such curve, though single readings can be large; an effect the other way counts as inactive or inconclusive.

SMILES	HTT promoter inh	HTT-AS act	GPR32 ag	NTMT1 inhibitor
O=C(Nc1ncc(Cc2ccc(C(F)(F)F)cc2)s1)c1cn(-c2ccccc2)cn1	x	x	x	17%
CCOc1ccc(CN2CCN(Cc3ccc4c(c3)c3ccccc3n4CC)CC2)cc1	32µM*	-58%	-9	-17%
Cc1c(Cl)cccc1NC(=O)c1ccc2snnc2c1	-1%	-4%	-30	16%
CCCCCCCCCCCCOCCOCCOCCOCCOCCOCCOCCOCCOCCO	-29%	-72%	99*	u
CC1=C(C(=O)OC2CCCC2)C(c2ccccc2C(F)(F)F)CC(=O)N1 (stereo not given)	u	-33%	96*	-3%
COc1ccc(-c2nc(C)c(CCNC(=O)C(=O)Nc3c(C)cccc3C)s2)cc1OC	1%	1%	70*	11%
Nc1ncnc2n[nH]c(Nc3ccc(F)cc3)c12	x	x	-6	50µM*!
CCc1ccc(NC(=O)c2ccc(F)c(S(=O)(=O)N3CCN(c4ccc(OC)cc4)CC3)c2)cc1	u	-39%	-12	1%
CCc1ccc(NC(=O)c2ccc(F)c(S(=O)(=O)N3CCc4ccccc4C3)c2)cc1	25µM*	-20%	-10	-6%
O=C1C2=C(CN1c1ccccc1)NC(Nc1nc3ccccc3o1)=NC2c1ccccc1Cl (stereo not given)	x	x	x	4%
CC(C)=CCC[C@](C)(O[C@@H]1O[C@H](CO[C@@H]2OC[C@H](O)[C@H](O)[C@H]2O)[C@@H](O)[C@H](O)[C@H]1O)[C@H]1CC[C@]2(C)[C@@H]1[C@H](O)C[C@@H]1[C@@]3(C)CC[C@H](O[C@@H]4O[C@H](CO)[C@@H](O)[C@H](O)[C@H]4O[C@@H]4O[C@H](CO)[C@@H](O)[C@H](O)[C@H]4O)C(C)(C)[C@@H]3CC[C@]12C	x	x	x	12%[29.8 µM]
C=CC(C)(O)CC/C=C(\C)C(=O)OC1CC2(C(=O)O)CCC3(C)C(=CCC4C5(C)CCC(OC6OC(COC7OCC(O)C(O)C7O)C(O)C(OC7OCC(O)C(O)C7O)C6OC6OC(CO)C(O)C(O)C6OC6OCC(O)C(O)C6O)C(C)(C)C5CCC43C)C2CC1(C)C (stereo not given)	x	x	x	6%[6.45 µM]
COc1ccccc1NC(=O)C1=C(C)Nc2nc(SCc3ccccc3F)nn2C1c1ccncc1 (stereo not given)	1%	-8%	4	89µM*
CCOc1ccc(C2CC(=O)n3nc(-c4ccc(C)cc4)nc3S2)cc1OC (stereo not given)	4%	-3%	74*	8%
O=C(C1CCCCC1)N(CCN1CCN(c2ccccc2O)CC1)c1ccccn1	x	x	x	-4%[57.5 µM]
Cc1nc2c3ccccc3nc(NNC(=O)CCC(=O)N3CCN(c4cccc(C(F)(F)F)c4)CC3)n2n1	u	-27%	-18	3%
Cc1ccc(OCCn2c(CCNC(=O)c3cc(F)cc(F)c3)nc3ccccc32)cc1	x	x	x	3%
O=C(O)Cc1cccc(OCCCN(Cc2cccc(C(F)(F)F)c2Cl)CC(c2ccccc2)c2ccccc2)c1	-2%	-12%	x	40µM*
CCOC(=O)c1c(C)[nH]c(C)c1S(=O)(=O)N1CCN(c2ccc(Cl)cc2)CC1	u	-22%	68*	-15%
Cc1ccc(OCCn2c(CCNC(=O)c3cc([N+](=O)[O-])ccc3[N+](=O)[O-])nc3ccccc32)cc1	x	x	x	0%
Cc1ccc(CNc2ncnc3c2cnn3-c2ccc(Cl)cc2)cc1	5%	18%	-8	26%
O=C(CSc1oc(-c2ccco2)nc1S(=O)(=O)c1ccc(Cl)cc1)c1ccc(Cl)cc1	u	-17%	-9	79µM*
O=C1CC(c2ccc(Cl)cc2)Sc2nc(-c3ccc(F)cc3)nn21 (stereo not given)	-9%[11.5 µM]	6%	119*	2%
Cc1ccc(OCCn2c(CCNC(=O)C(C)(C)C)nc3ccccc32)cc1	x	x	x	-2%[57.5 µM]
COCCCn1c(-c2ccc(S(=O)(=O)N3CCOCC3)cc2)csc1=Nc1ccccc1	u	-68%	-50	13%
SMILES	HTT promoter inh	HTT-AS act	GPR32 ag	NTMT1 inhibitor
COc1c(C)cnc(Cn2cc(C#CCC(C)(C)O)c3c(Cl)nc(N)nc32)c1C	x	x	x	-7%[57.5 µM]
CN(C(=O)CNC(=O)/C=C/c1cccc(Cl)c1)C1CCS(=O)(=O)CC1	x	x	x	9%
COc1ccc(CNC(=O)Cn2c(=O)oc3cc(S(=O)(=O)N4CCCCCC4)ccc32)cc1	u	-25%	61*	1%
Cc1cc2oc(=O)c(CC(=O)O)c(C)c2c2occ(-c3ccccc3)c12	61%	u	8	28µM*
C[C@](N)(Cc1ccc(O)c(O)c1)C(=O)O	-15%	-17%	19	35µM*
Cc1ccc(NC(=O)Nc2nnc(Sc3ncnc4cc(OCCCN5CCOCC5)ccc34)s2)cc1	x	x	x	65%
CC(C)Oc1ccc(CNC(=O)Cn2nc(N3CCN(c4ccccc4)CC3)ccc2=O)cc1	-15%	-29%	68*	89µM*
Cc1ccc(O)c([C@H](CCN(C(C)C)C(C)C)c2ccccc2)c1	-4%	-9%	-6	u
O=C(O)CCCn1cc(NC(=O)COc2ccccc2F)cn1	-19%	5%	-1	3%
COc1ccc(OC)c(CC2C(=O)Nc3ccc(Br)cc32)c1 (stereo not given)	20µM*	-51%	-19	u
CCOc1ccc(NC(=O)CSc2oc(-c3ccco3)nc2S(=O)(=O)c2ccc(Cl)cc2)cc1	u	-30%	-19	79µM*
CN1CCc2c(sc3c2C(=O)NC(c2ccc(C(C)(C)C)cc2)N3)C1 (stereo not given)	-7%[11.5 µM]	5%[11.5 µM]	-7	79µM*
CCOCc1nc2c(N)nc3ccccc3c2n1CC(C)(C)O	x	x	x	5%[57.5 µM]
O=C1Nc2ccccc2Oc2cc(Oc3ccccc3)ccc21	-12%	-7%	-14	-13%
COCCNc1ccc(-c2nc(-c3ccco3)no2)cc1[N+](=O)[O-]	40%	u	-10	4%
CCCCCCCCCCCCOCCO	-3%	0%	14	3%[57.5 µM]
COc1ccccc1OCc1nc(-c2cccc(C)c2)no1	69%	10µM*	77*	8%
CC(C)CC(=O)Nc1cccc(-c2cn3cccnc3n2)c1	78%	16µM*	45	-1%
COc1ccccc1C1CC(=O)NC(C)=C1C(=O)OC1CCCCCC1 (stereo not given)	u	-21%	5	5%
C=CCn1c(=O)c2cnc(Nc3ccc(N4CCN(C)CC4)cc3)nc2n1-c1cccc(C(C)(C)O)n1	u	-38%	x	40µM*!
CCN(CC)CCNC(=O)c1c(C)[nH]c(/C=C2\C(=O)Nc3ccc(F)cc32)c1C	u	-24%	-5	35µM*
COc1ccc(CCNC(=O)CSc2cn(CCNC(=O)c3ccccc3F)c3ccccc23)cc1OC	-30%	-27%	80*	-8%
O=C(CCc1ccccc1)NCCc1csc(-c2cccc(F)c2)n1	-26%	-12%	85*	-2%
CC(=O)NCCc1nc2ccccc2n1CCCCOc1ccc(Cl)cc1	-27%	-25%	76*	-1%
Oc1cccc(Nc2nc(-c3ccccc3)nc3ccccc23)c1	-18%	-8%	61*	u
COc1ccc(CNc2oc(-c3ccc(COc4ccccc4C)o3)nc2C#N)cc1	20µM*	-64%	-28	-3%
